# HNF4A DNA FP = change in binding of human HNF4 alpha to DNA. P41235. HNF4a-FITC DNA binding, fluorescence polarization, 1 h. activity change, % at 10 µM. 360,000 tested, 0.3% active; in the data active = activity change above about 30%, passing the limit was not always enough
# Target sequence (P41235 whole entry, looked up): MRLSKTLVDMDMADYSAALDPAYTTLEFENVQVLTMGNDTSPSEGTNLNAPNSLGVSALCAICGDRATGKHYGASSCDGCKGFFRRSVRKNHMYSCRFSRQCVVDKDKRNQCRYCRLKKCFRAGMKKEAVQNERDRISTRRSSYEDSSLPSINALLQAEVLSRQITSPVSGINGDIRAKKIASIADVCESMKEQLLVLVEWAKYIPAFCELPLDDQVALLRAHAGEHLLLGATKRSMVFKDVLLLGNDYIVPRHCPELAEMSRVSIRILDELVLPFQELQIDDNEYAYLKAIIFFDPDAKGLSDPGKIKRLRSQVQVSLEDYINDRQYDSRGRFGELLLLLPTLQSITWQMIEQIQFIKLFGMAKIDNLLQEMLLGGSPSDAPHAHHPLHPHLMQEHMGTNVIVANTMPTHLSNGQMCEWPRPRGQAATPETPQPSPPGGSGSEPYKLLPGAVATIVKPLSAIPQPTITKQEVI
# TPT1 inh = inhibitors of Candida albicans tRNA 2'-phosphotransferase TPT1; recombinant caTPT1, FP RNA substrate dephosphorylation; inhibition, % at 5 µM; 300,000 tested, 0.81% active; AID 1962;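 active = inhibition above the mean of all tested compounds plus 3 SD, set per screening campaign, cut at about 24% in these data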;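 also: plate controls were DMSO alone for no effect and ferristatin control at 100 nM for full effect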
# Myeloid diff 2 = compounds promoting myeloid differentiation; ER-HoxA9 myeloid progenitors, lysozyme-GFP differentiation, flow cytometry; calls only at 10 µM; 360,000 tested, 1% active;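 active = normalized GFP-positive differentiation at or above the plate's own cutoff, the solvent-only control mean plus 3 SD; inconclusive = no clear call, values can overlap the other calls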;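 also: cells exposed to compound for four days before flow analysis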
# Rpn11 inh = blocks the human proteasome subunit Rpn11. O00487. human 26S proteasome, Ub4-pepOG fluorescence polarization; 20S core pre-blocked with epoxomicin. inhibition, % at 20 µM. 360,000 tested, 0.59% active;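 active = inhibition at 20 µM, scaled to each plate's controls, above about 33%, limit read from the data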
# Myeloid diff CP1 = myeloid differentiation induction; shares compounds with Myeloid diff 2; AID 651706; ER-HoxA9 myeloid progenitors, GFP/Mac1 double-positive flow; 2,300 tested, 2% active; calls only;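 active = share of green or green-and-red cells above 9 and 9% in run 1 or 4 and 3% in run 2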
# GFP autofluor = flagged as fluorescent in myeloid differentiation counter-screen; shares compounds with Myeloid diff 2; ER-HoxA9 myeloid progenitors, no estrogen, GFP autofluorescence flow cytometry; vehicle wells 0%, positive control 100%; fluorescence response, % (concentration not given with the values); 2,300 tested, 7.4% active; AID 651707;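 active = over 5% cells positive for green fluorescent reporter, or over 2% positive for both it and APC stain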;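 also: range taken on the double positive population between DMSO and positive control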
# An asterisk follows results filed as active; i = inactive; ? = inconclusive; · = no result shown; + = active, no number. Hits are enriched below; roughly 2.1% of the tested compounds scored in any of these assays.
SMILES,HNF4A DNA FP,TPT1 inh,Myeloid diff 2,Rpn11 inh,Myeloid diff CP1,GFP autofluor
CC12OC1C1(O)CCCC1=CC2=O (stereo not given),·,-4.5,·,·,·,·
COc1ccc(CNC(=O)c2cccnc2)cc1,-0.2,0.1,i,-6.5,·,·
O=C(Nc1ccc(F)cc1)c1cccc(N2C(=O)C3C4C=CC(C4)C3C2=O)c1 (stereo not given),2.1,2.1,+,1.0,i,0.0
Cc1cc(C(=O)N/N=C/c2ccc(-c3cccc(Cl)c3)o2)n[nH]1,-0.3,-1.2,i,18.4,·,·
c1ccc(COc2ccc(OCCn3cncn3)cc2)cc1,-1.8,-3.0,i,1.7,i,0.0
O=C(OCn1nnc2ccccc2c1=O)c1cccc(S(=O)(=O)N2CCOCC2)c1,2.5,·,i,3.3,·,·
COc1ccc(C2C(C#N)=C(N)Oc3cc(O)ccc32)cc1 (stereo not given),2.8,·,i,8.6,·,·
O=C(COC(=O)/C=C/c1ccc(S(=O)(=O)N2CCOCC2)cc1)Nc1ccccc1F,-0.8,·,i,-3.3,·,·
CCOc1ccccc1NC(=O)CCNS(=O)(=O)c1ccccc1,-5.8,0.0,+,0.8,i,0.2
COc1ccc(Cc2c(-c3cccc(Cl)c3)nc3ccc(C)cn23)c(C)c1,12.3,·,i,20.2,·,·
NS(=O)(=O)c1ccc(CCNC(=O)c2cccc(S(=O)(=O)N3CCc4ccccc43)c2)cc1,-1.2,·,i,-0.9,·,·
CN(c1ccc(C(=O)N/N=C/c2cccc([N+](=O)[O-])c2)cc1)S(=O)(=O)c1ccccc1,1.5,-2.7,i,-3.4,i,0.0
CN(C)CCN1CCc2ccccc21,-2.5,-2.8,+,17.3,i,0.0
COC(=O)c1cc2c(=O)c3ccccc3oc2nc1C,4.4,·,i,0.2,·,·
O=C(O)C(c1ccccc1)N1C(=O)/C(=C\c2ccc(-c3ccc(Br)cc3)o2)SC1=S (stereo not given),109.6,·,+,·,i,26.1*
COC(=O)c1ccc(C2C(C(C)=O)=C(O)C(=O)N2CCO)cc1 (stereo not given),-7.7,2.1,i,1.0,i,1.1
FC(F)(F)c1cnc(N2CCC(=NOCc3ccc(Cl)cc3)CC2)c(Cl)c1,-4.4,-4.2,i,-5.2,·,·
CCOC(=O)C1(CCCc2ccccc2)CCN(C(=O)CN2C(=O)CSC2=O)CC1,-2.2,-1.7,i,-2.5,·,·
Cc1cc(C(=O)NC2CCCN(Cc3ccccc3F)C2)n[nH]1 (stereo not given),10.9,-2.1,i,5.8,·,·
Cc1ccc(-n2c(C)nnc2SCC(=O)N2CCc3ccccc3C2)cc1,1.2,0.3,i,-3.2,·,·
CCOC(=O)C1CCCN(c2c(NCCN3CCCCC3C)c(=O)c2=O)C1 (stereo not given),-2.6,0.3,i,-2.3,·,·
O=C(CCN1C(=O)/C(=C/C=C/c2ccccc2)SC1=S)Nc1cccnc1,16.3,11.3,i,37.4,·,·
Cc1nn(C)cc1CN(C)C(=O)c1cc(-c2ccccc2)nc2ccc(Br)cc12,5.0,-0.9,i,-2.0,·,·
CCOc1c(C)cnc2c1c(=O)n(Cc1ccccc1Cl)c(=O)n2C,-2.6,4.0,i,-3.0,·,·
O=C(CCSc1ccc(Cl)cc1)NC12CC3CC(CC(C3)C1)C2,-0.1,-1.9,i,8.4,·,·
SMILES,HNF4A DNA FP,TPT1 inh,Myeloid diff 2,Rpn11 inh,Myeloid diff CP1,GFP autofluor
Nc1ccccc1C(=O)NNC1=C(C(=O)C(F)(F)F)CCC1,2.4,-3.4,+,0.4,i,1.9
Cc1ccc(S(=O)(=O)NCCC(=O)Nc2ccc3c(c2)OCO3)cc1,1.6,-1.4,i,-1.7,i,1.0
CCOC(=O)c1c(C)[nH]c(C(=O)OCC(=O)Nc2sccc2C(N)=O)c1C,7.2,5.6,i,17.0,·,·
O=C1CSC(=Nc2ccc(F)cc2)N1,4.8,1.7,+,6.9,i,0.3
O=C1CCCc2cc3c(ccc4ccccc43)cc21,1.6,·,i,9.5,·,·
Cc1c(C(=O)OC(C)C)[nH]c2c1C(=O)CC(C)(C)C2,0.6,-1.3,+,-1.6,i,0.2
C=CCC[C@@H](CCCCC)OC(=O)/C=C/[C@H](O)[C@@H](O)C[C@H](O)CC=C,0.1,·,+,·,i,0.0
COc1cc2c(cc1OC)CN(c1nc(CN3CCCCC3)nc3sc4c(c13)CCCC4)CC2,6.8,12.0,i,-2.5,·,·
CCCCCC(=O)N1C[C@@H](O)[C@H](n2cc(COC(=O)c3ccccc3)nn2)C[C@@H]1c1ccc(OC)cc1,-1.4,·,i,1.0,i,0.0
O=C(O)Cc1sc(Nc2cccc3ccccc23)nc1-c1ccc(F)cc1,5.3,·,i,6.2,·,·
S=C(Nc1ccc(Oc2ccccc2)cc1)N(CCCN1CCOCC1)Cc1ccccn1,-4.9,0.8,+,-5.4,i,0.0
Cc1ccc(/C=N/NC(=O)c2cc3c(s2)CCCC3)o1,-4.9,·,i,-4.7,i,0.3
COCCN(C(=O)CCC(=O)Nc1cc(C)on1)C(C(=O)NC(C)(C)C)c1cccc(OC)c1OC (stereo not given),1.8,-4.0,i,-7.9,·,·
Nc1nc2ccccc2cc1C(=O)NCCCCc1ccccc1,2.1,·,i,·,i,0.0
OCC[C@H]1NCc2cc(CO)cc(-c3ccccc3)c21,4.9,·,i,5.3,i,0.7
CCOC(=O)C(C)Sc1nc(=O)n2cccc(C)c2n1 (stereo not given),2.6,-3.5,i,-0.7,·,·
CC(C)(C)[C@@H]1C=C(C(=O)O)[C@H](c2ccc(Cl)cc2)N1S(=O)(=O)c1ccccc1,3.1,·,+,1.2,i,2.9
COCCN(CCOC)C(=O)CSc1ccc(S(=O)(=O)N2CCN(C)CC2)cn1,1.2,·,i,1.8,·,·
Cn1c(O)c(N=NC(=O)Cn2c(C(F)(F)F)nc3ccccc32)c2ccccc21,3.1,-2.1,i,5.3,·,·
O=C1OC(/C(=C\Nc2cc(Cl)ccc2O)[N+](=O)[O-])c2ccccc21 (stereo not given),0.6,-0.1,i,-6.1,i,0.0
Cc1cccc(NC(=O)c2ccccc2SCc2ccc(F)cc2)n1,2.9,·,+,-1.9,i,0.3
O=C(CC1C(=O)NCCN1Cc1cccc(Oc2ccccc2)c1)NCCc1ccccn1 (stereo not given),-5.1,-3.3,+,-4.8,i,0.3
COc1ccccc1CCNC(=O)c1ccoc1C,2.2,-0.1,+,-3.9,i,0.4
O=C(C[n+]1ccc(C(=O)NCc2ccccc2)cc1)c1ccc2c(c1)OCCO2,3.6,1.7,i,-3.4,·,·
c1coc(C2Nc3ccccc3-c3nc4ccccc4n32)c1 (stereo not given),0.1,0.6,i,7.0,i,0.8
O=C(NCCc1cccc(Cl)c1)c1cccc(-n2cnnn2)c1,1.1,·,i,-2.0,·,·
C[n+]1c(/C=C/c2ccc3c(c2)OCO3)ccc2ccccc21,-0.3,-0.7,i,12.1,+,0.0
O=c1oc2ccccc2cc1-c1csc(Cc2nc(-c3ccc(Cl)cc3)cs2)n1,3.8,0.2,i,-7.7,·,·
O=C(COc1ccccc1[N+](=O)[O-])Nc1ccc(NC(=O)c2cc3ccccc3o2)cc1,-0.7,2.5,i,7.2,·,·
